Measured values taken from the supplement of paper PMC11732987, “Enantioselective OTUD7B fragment discovery through chemoproteomics screening and high-throughput optimisation” (Communications Chemistry, 2025).

Assays:
Experiment in all cases: log2 ratio of Biotin-Ahx-Ub-VS probe labelling (fragment/DMSO); higher = less target engagement (more negative = stronger competition), active = hit call of the paper (q ≤ 0.05, log2 ratio ≤ -1)
Conditions in all cases: compound concentration: 200 uM; treatment time: 3 h
USP19 = target: T1, USP19 (UniProt O94966)
T1 sequence (whole entry): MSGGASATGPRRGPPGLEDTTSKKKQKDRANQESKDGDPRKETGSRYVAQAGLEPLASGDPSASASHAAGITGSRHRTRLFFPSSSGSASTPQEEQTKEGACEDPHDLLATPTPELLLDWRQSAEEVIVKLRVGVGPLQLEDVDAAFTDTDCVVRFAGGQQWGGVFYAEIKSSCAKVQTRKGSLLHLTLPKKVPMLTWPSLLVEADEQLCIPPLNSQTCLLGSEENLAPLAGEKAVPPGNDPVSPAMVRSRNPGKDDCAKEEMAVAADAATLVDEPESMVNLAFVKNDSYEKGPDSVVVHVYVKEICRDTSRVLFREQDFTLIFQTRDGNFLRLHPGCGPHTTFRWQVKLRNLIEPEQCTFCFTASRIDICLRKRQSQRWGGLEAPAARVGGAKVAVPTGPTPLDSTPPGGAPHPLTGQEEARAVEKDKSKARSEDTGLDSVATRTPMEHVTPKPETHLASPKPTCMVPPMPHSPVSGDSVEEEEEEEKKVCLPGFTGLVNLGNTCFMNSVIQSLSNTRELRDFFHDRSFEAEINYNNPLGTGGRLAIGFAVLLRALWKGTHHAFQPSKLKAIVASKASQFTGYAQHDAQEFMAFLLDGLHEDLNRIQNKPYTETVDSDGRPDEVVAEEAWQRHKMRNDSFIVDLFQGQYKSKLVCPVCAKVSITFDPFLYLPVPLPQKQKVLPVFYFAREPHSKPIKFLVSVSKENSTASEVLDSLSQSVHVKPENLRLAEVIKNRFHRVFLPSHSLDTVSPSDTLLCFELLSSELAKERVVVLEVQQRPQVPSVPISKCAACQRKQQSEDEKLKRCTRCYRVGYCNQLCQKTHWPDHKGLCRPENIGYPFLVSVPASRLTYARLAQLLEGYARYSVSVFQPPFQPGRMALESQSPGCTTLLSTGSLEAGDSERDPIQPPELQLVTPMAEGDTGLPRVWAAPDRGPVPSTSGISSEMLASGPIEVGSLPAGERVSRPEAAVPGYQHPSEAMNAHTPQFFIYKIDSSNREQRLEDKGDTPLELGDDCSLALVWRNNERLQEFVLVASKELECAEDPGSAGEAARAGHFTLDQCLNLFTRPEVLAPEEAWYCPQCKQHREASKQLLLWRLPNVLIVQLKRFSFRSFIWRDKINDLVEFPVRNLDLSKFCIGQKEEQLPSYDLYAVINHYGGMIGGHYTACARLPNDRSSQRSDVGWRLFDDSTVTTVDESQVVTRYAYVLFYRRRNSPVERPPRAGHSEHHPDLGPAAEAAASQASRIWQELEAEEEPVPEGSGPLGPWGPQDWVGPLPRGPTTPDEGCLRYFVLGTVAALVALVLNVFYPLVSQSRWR
Summary of the method: (§1)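 Each value is an average log2 ratio of fragment to vehicle, tested by unpaired t-test. The underlying Spectronaut label-free quantities were global-median-normalised, and only proteins with ≥2 unique peptides were included. Triplicate HEK293T lysate samples (495 µg) were exposed to fragment at 200 µM or vehicle for 3 h, then to Biotin-Ahx-Ub-VS at 0.5 µM final for 1 h, before NeutrAvidin enrichment of labelled DUBs, LysC and trypsin digestion, and diaPASEF LC-MS/MS.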

USP24 = USP24 (UniProt Q9UPU5)
Summary of the method: as §1

USP25 = target: T2, USP25 (UniProt Q9UHP3)
T2 sequence (whole entry): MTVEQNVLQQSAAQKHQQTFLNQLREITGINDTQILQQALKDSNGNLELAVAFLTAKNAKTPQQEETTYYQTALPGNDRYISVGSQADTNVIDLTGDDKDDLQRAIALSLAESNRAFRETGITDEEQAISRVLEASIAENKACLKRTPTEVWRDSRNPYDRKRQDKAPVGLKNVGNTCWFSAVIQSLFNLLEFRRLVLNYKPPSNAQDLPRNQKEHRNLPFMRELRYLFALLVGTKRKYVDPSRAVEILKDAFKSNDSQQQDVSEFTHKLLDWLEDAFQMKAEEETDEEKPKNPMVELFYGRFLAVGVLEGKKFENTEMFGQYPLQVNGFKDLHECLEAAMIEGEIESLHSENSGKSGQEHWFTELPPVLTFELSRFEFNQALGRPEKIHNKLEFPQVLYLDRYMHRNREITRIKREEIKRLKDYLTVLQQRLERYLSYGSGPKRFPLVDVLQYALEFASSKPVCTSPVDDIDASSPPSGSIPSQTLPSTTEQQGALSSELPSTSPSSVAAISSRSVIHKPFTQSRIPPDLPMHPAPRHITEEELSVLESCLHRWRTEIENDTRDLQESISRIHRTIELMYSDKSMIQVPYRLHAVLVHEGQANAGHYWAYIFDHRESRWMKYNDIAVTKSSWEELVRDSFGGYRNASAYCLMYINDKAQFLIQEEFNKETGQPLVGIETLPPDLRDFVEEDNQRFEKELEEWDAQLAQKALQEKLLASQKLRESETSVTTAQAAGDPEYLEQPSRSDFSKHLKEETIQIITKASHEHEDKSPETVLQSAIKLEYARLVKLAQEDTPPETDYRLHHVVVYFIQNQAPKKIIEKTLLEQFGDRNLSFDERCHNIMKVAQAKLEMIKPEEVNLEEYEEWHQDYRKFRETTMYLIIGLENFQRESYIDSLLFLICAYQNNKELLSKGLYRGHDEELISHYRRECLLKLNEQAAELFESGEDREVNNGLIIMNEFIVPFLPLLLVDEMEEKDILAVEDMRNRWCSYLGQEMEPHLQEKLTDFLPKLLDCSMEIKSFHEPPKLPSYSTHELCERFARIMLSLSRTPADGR
Summary of the method: as §1

USP28 = target: T3, USP28 (UniProt Q96RU2)
T3 sequence (whole entry): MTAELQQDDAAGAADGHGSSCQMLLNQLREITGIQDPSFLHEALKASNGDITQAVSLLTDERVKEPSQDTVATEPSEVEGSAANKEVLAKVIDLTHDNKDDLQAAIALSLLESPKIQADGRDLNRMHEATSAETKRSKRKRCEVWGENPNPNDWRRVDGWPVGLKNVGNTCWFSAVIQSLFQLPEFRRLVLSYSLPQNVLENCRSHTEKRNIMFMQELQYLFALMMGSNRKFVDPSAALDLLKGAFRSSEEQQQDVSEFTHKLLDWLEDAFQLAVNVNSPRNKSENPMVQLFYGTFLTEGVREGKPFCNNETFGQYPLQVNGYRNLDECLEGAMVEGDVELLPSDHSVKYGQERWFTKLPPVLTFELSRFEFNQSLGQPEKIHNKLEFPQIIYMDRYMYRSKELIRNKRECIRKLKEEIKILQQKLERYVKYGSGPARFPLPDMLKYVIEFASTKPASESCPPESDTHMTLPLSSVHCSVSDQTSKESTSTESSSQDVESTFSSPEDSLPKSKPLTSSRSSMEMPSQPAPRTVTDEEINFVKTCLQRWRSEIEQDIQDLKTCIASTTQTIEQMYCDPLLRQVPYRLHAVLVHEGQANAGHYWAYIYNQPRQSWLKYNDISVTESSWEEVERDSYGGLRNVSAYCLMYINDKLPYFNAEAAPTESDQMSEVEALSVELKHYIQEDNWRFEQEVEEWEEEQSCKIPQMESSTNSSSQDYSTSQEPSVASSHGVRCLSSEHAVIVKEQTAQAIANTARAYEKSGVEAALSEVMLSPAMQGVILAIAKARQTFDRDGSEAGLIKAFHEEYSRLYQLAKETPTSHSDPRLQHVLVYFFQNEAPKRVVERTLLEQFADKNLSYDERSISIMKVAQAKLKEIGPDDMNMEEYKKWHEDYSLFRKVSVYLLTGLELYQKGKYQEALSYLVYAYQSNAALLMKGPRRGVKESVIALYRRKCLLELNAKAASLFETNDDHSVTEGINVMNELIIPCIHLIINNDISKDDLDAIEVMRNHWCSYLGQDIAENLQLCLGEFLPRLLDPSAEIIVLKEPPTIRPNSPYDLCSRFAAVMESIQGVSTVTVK
Summary of the method: as §1

Measured: log2 ratio of Biotin-Ahx-Ub-VS probe labelling

Sequence of USP24 (Q9UPU5 whole entry): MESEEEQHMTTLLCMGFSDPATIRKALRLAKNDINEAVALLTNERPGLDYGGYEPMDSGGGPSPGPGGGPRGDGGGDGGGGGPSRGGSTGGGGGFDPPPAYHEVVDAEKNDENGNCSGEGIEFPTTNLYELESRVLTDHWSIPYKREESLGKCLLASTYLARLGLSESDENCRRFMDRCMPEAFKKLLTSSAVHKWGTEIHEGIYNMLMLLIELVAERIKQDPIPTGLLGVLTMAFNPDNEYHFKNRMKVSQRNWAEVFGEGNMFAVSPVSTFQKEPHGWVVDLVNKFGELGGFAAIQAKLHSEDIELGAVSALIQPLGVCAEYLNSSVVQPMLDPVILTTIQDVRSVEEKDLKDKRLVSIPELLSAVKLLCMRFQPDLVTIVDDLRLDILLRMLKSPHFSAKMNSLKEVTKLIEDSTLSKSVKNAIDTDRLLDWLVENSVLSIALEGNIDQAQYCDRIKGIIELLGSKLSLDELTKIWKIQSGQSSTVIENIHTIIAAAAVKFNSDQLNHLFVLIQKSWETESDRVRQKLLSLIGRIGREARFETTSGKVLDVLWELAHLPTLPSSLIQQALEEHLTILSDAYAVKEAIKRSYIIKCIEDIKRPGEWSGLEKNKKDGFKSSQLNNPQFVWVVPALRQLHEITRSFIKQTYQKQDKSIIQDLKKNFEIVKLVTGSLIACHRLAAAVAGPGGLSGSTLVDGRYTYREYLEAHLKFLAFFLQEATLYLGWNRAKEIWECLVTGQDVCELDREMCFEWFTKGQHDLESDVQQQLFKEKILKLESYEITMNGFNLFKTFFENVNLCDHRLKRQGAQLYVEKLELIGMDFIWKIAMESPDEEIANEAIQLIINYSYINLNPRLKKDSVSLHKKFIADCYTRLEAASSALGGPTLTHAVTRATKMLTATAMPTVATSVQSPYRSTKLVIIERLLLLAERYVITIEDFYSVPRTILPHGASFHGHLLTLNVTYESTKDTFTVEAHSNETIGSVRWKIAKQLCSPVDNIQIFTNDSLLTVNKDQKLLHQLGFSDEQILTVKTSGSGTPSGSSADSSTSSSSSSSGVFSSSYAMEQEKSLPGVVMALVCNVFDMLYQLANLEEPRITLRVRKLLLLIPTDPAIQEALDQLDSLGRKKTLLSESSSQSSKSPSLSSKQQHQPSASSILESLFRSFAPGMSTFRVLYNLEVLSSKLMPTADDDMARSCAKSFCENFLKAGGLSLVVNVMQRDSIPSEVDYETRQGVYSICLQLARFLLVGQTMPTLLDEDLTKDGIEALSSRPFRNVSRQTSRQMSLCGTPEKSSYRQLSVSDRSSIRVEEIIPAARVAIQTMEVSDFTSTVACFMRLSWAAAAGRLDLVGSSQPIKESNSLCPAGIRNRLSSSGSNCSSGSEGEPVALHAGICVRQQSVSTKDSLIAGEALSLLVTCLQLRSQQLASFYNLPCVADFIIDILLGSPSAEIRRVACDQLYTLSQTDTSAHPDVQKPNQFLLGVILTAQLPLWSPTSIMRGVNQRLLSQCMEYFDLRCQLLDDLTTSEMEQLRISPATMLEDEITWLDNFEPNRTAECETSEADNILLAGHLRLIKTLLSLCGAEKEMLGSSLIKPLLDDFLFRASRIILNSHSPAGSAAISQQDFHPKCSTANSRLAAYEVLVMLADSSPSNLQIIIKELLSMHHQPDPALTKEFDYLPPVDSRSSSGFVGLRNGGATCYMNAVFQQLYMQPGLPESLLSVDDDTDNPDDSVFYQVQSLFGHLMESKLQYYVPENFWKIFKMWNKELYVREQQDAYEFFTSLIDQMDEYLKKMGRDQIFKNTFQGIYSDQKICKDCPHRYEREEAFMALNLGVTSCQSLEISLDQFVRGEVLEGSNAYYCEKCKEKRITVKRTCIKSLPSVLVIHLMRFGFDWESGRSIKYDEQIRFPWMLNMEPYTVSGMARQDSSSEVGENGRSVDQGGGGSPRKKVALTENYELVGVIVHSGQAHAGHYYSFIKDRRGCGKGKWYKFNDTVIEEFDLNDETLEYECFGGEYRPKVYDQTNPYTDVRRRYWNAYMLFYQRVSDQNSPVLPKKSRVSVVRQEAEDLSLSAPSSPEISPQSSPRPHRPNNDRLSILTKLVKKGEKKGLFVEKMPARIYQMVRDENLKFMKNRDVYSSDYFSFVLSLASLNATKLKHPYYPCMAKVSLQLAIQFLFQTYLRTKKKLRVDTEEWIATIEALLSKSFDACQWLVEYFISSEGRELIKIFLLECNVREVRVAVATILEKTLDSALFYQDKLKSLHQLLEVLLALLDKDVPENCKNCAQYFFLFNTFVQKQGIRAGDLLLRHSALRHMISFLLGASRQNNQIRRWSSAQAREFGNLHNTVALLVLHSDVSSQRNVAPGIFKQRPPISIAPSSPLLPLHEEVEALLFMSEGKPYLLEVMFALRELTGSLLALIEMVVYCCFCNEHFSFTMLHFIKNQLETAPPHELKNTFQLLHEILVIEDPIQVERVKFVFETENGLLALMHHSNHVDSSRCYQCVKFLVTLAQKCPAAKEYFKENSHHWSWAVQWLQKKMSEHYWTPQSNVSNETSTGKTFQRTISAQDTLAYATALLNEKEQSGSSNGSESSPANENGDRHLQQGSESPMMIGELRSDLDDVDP

CS(=O)(=O)c1ccc(CNC(=O)CCl)cc1
inactive: USP19 -0.123 | USP24 -0.159 | USP25 -0.385 | USP28 -0.583
